# S2 tox: Viability Counterscreen for Primary qHTS for Inhibitors of ATXN expression | S2 cells (HEK-293 line with an ATXN2-luciferase reporter) viability, CellTiter-Fluor protease fluorescence, 24 h | 400,000 tested, 0.49% active | Potency, µM (doses to about 56.7 µM), most hits filed as cytotoxic | AID 651635, 2014; also: nearly all actives have a fitted effect of over 40% in size
# D3 antag: qHTS of D3 Dopamine Receptor Antagonist: qHTS. D3R cells, DiscoveRx beta-arrestin luminescence, antagonist mode; active compounds read low. 360,000 tested, 2.5% active. D(3) dopamine receptor (Homo sapiens), P35462. AID 652054, 2013. max response, negative = inhibition, %; in the data active = max response below about -50%; inconclusive = no clear call, values can overlap the other calls
# Target sequence (P35462 whole entry, looked up): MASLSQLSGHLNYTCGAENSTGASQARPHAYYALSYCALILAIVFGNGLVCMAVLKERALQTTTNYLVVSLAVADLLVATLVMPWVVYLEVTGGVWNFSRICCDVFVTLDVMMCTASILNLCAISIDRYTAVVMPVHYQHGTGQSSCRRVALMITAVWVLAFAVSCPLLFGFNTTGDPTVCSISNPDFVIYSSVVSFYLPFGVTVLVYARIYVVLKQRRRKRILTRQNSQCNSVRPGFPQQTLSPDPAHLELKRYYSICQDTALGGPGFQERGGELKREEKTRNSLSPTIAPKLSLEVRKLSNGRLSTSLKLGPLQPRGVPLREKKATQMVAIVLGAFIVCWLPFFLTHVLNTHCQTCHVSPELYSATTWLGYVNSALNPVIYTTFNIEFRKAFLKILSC
#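 Cells expressing the human receptor were seeded at 1500 cells/well, incubated overnight at 37 degrees C in 5% CO2, then exposed to library compounds with dopamine controls for 90 minutes at 37 degrees C before luminescent detection.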
# TGFb inhibitor: qHTS for Inhibitors of TGF-b; HepG2 CAGA-GFP TGF-b/SMAD3 reporter, GFP fluorescence, 18 h; TGF-beta stimulated, 500 pg/mL final; Potency, µM (titrated, usually from 46.1 µM), actives largely listed as inhibitors; 410,000 tested, 1.2% active; AID 588855, 2011; also: nearly all actives have a fitted effect of over 65% in size
#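 TGF-beta reporter screen: HEPG2 CAGA-GFP, 1% FBS, 500 pg/mL TGF-beta final, 18 h; per-cell GFP summed per well; curves fitted and categorized by class.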
# ATXN2 expr inh: Primary qHTS for Inhibitors of ATXN expression; HEK-293 ATXN2-luciferase reporter, luminescence, 24 h; Potency, µM (top dose mostly 57 µM), most hits filed as inhibitors; 360,000 tested, 0.72% active; also: nearly all actives have a fitted effect of over 55% in size
#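 ATXN2-luciferase reporter cells (luciferase flanked by upstream and downstream ATXN2 gene portions) were treated 24 h at 37 °C with compounds at up to 57 uM. SteadyGlo luminescence gave expression; GF-AFC fluorescence gave viability.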
# DRD3 agonist: qHTS of D3 Dopamine Receptor Agonist: qHTS. 410,000 tested, 0.58% active. D3R DiscoveRx beta-arrestin cells, luminescence, 90 min. max activation, %. D(3) dopamine receptor (Homo sapiens), P35462; in the data active = max activation above about 30%
#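 Cells at 1500/well, incubated overnight, then treated with pinned compounds (dopamine as control) for 90 min at 37 degrees C. DiscoveRx reagent added for 30 - 60 minutes at room temperature; luminescence read.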
# HepG2 tox: qHTS for Inhibitors of TGF-b: Cytotox Counterscreen | HepG2 CAGA-GFP viability, ATP luminescence, 18 h | AID 588856, 2011 | 410,000 tested, 0.76% active | Potency, µM (highest dose often 46.1 µM), usual class: cytotoxic
#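 CellTiter-Glo luminescence gave cytotoxicity after 18 hours at 37 degrees C. The cells were HepG2 CAGA-GFP in 1% FBS DMEM, stimulated with 500 pg/mL TGF-beta after compound addition. %Activity was normalised to no-cell wells (complete cell-killing) and DMSO (no toxicity), and curves were fitted and classified.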
# Hits are given with their value; - = inactive; ? = inconclusive; . = not tested or not shown; ! = not active in a repeat. Rows were chosen to be rich in hits. Some 4.8% of all compounds tested hit in one or more screens of this group. Unless noted, calls follow the shape of the dose curve; as a rule, active = well fitted curve in the direction sought with a large enough effect; inconclusive = small, poorly fitted or top-dose-only effect, or another doubt; inactive = no such curve, though single readings can be large; an effect the other way counts as inactive or inconclusive.
SMILES,S2 tox,D3 antag,TGFb inhibitor,ATXN2 expr inh,DRD3 agonist,HepG2 tox
O=C(Cn1cc2c(n1)CCCC2)NCCCN1CCN(c2ccccc2F)CC1,-,-83,-,-,-,-
CCN1CCN(C(=O)c2cnn(-c3ncc4c(n3)-c3ccccc3CCC4)c2COC)CC1,-,.,.,.,.,.
Cc1ccccc1Cn1c(SCc2ccc(C(=O)NC(C)c3ccccc3)cc2)nc2ccncc21 (configuration not stated),?,.,?,-,-,-
CCC1CN(Cc2cccn2-c2ccccn2)Cc2cc(OC)ccc2O1 (configuration not stated),-,.,.,.,.,.
CCc1ccc(NC(=O)CN(c2cccc(C)c2)S(C)(=O)=O)cc1,-,-,-,-,34.0,-
CCCS(=O)(=O)c1nnnn1-c1cccc(OC)c1,.,?,?,?,-,18µM
Cc1ccc(S(=O)(=O)N2CCCOC2CNC(=O)C(=O)NCCN2CCOCC2)cc1 (configuration not stated),-,-,-,-,-,-
CCOC(=O)C(C)Sc1ccc2nnc(-c3ccc(F)cc3)n2n1 (configuration not stated),-,-,-,-,35,-
O=C(CN1C(=O)COc2ccc(S(=O)(=O)NC3CCCC3)cc21)Nc1ccc(F)c(Cl)c1,?,.,13µM,-,-,-
COc1cc2nc(N3CCCN(C)CC3)nc(OC3CCN(C)CC3)c2cc1OC,.,.,-,.,.,-
COC(=O)c1c(-c2ccc(N(C)C)cc2)sc2ccc(OC)cc12,.,-,-,-,134,-
CCn1cc([N+](=O)[O-])c(C(=O)N2N=C(c3cccc4ccccc34)CC2c2ccccc2O)n1 (configuration not stated),?,?,13µM,?,-,-
CS(=O)(=O)N1CCCCC1c1cc(C(=O)NCc2ccc(F)cc2)no1 (configuration not stated),-,-87.8,-,-,-,-
CCOc1ccccc1NC(=O)c1ccccc1N(C)S(C)(=O)=O,-,?,-,-,-,-
CCCCCCN1C[C@@H](n2cc(C3CC3)nn2)[C@H](O)C[C@@H]1c1ccc(C)cc1,20µM,-,?,?,-,-
COc1ccc(OCCN2CCC(C(=O)NC(c3ccccc3)c3ccc4ccccc4n3)CC2)cc1 (configuration not stated),?,-102.4,?,-,-,6.31µM
C=C(C(=O)c1ccccc1)C(NC(C)(C)C)c1ccccc1 (configuration not stated),?,-,?,7.5µM,-,-
COC(=O)[C@@H]1C[C@]2(OC(=O)c3ccccc3)C=CC(=O)C[C@@H]2N1C(=O)OCc1ccccc1,.,?,?,14.1µM,-,-
Cc1ccc(NC(=O)CSc2nc3ccccc3c3nc(CCc4c(C)n[nH]c4C)nn23)cc1F,?,-,-,-,-,-
CO[C@H]1C[C@@H]2CC[C@@H](C)[C@@](O)(O2)C(=O)C(=O)N2CCCC[C@H]2C(=O)O[C@H]([C@H](C)C[C@@H]2CC[C@@H](OCCO)[C@H](OC)C2)CC(=O)[C@H](C)/C=C(\C)[C@@H](O)[C@@H](OC)C(=O)[C@H](C)C[C@H](C)/C=C/C=C/C=C/1C,.,.,.,.,-,.
CC1=C(C(=O)Nc2ccccc2C)C(c2ccccn2)n2nc(SCc3ccccc3F)nc2N1 (configuration not stated),.,.,?,.,-,-
Cc1cccc2nc(Cn3c(=O)n(-c4ccc(Cl)cc4)c(=O)c4c5c(sc43)CCC5)cc(=O)n12,-,.,-,-,-,-
CC(C)Cn1c(N)c(C(=O)COC(=O)c2cc(-c3ccccc3)nc3ccccc23)c(=O)n(C)c1=O,-,-,-,-,-,-
CCC(Sc1nc2c(sc3ccccc32)c(=O)n1CCc1ccc(OC)c(OC)c1)C(=O)N(CC)CC (configuration not stated),-,.,?,-,-,-
O=C(Cn1c(=O)n(-c2ccc(Cl)cc2)c(=O)c2oc3ccccc3c21)Nc1ccccc1,.,.,-,.,-,-
OC(CNCC1COc2ccccc2O1)COc1ccccc1F (configuration not stated),-,-78.2,-,-,-,-
CSc1ccc(OC2(C)CCN(Cc3ccccc3)C2)cc1 (configuration not stated),-,-73,-,-,-,-
Cc1ccc(Cl)cc1-c1ccc(C=Nc2ccc(N3CCOCC3)cc2)o1,-,-,11µM,?,-,-
